From PubChem BioAssay AID651871 (Sanford-Burnham Center for Chemical Genomics, 2012) come the findings set out here.

Where “and” joins values, the source holds several entries; their conditions need not be identical. Equal entries are not always repeated.

This assay concerns H9c2. Nature of the assay: protection of cardiomyocytes from stress damage, SAR follow-up, cell-based, panel, H9c2 and HL-1, ATP luminescence, set 2 (AID 651871).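 Note: cells exposed to stressor for 2 h before ATP readout; reference of the scale not given here.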 The settings on record: H9c2/HL-1 cardiomyocytes, 2-deoxyglucose stress, with 2-deoxyglucose; run 9, at 79 µM (top of the series).
For the compound `COc1ccc2nc(-c3cc(OC)c(OC)c(OC)c3)cc(C(=O)NCC(=O)Nc3ccc(C(C)=O)cc3)c2c1`, the activity (protection/inhibition) worked out at 84.5%.

For the compound `COc1ccc2c(c1OC)C(=O)N1c3ccccc3C(=O)N(Cc3cccc(Cl)c3Cl)C21` (stereo not drawn), the activity (protection/inhibition) is 81.1% and 78.3% and -1.59%.

Regarding `CCOC(=O)c1cccc(NC(=O)CNC(=O)c2cc(-c3cc(OC)c(OC)c(OC)c3)nc3ccccc23)c1`, the activity (protection/inhibition) stood at 90.9%.
